Reference: PubChem BioAssay (NCI)
This is part of a sample that, as a whole, favours compounds with a hit. Of some 79,000 tested, about 15% had one in any assay. Calls of active or inactive are those of the source. No stated cut-off is given here; in the data, active means growth inhibition above about 70%; inactive means the rest.

How the values were obtained:
[1] = NCI Yeast Anticancer Drug Screen. Data for the rad50 strain (AID 155);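 further: 0% = growth of vehicle-only cultures of the same strain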; conditions: S. cerevisiae rad50 strain growth inhibition, hits give high values
How it was run: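 Genetically altered yeast (DNA repair pathway); compound treatment; growth inhibition vs vehicle ctrl.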

[2] = NCI Yeast Anticancer Drug Screen. Data for the mec2-1 strain (AID 157); conditions: S. cerevisiae mec2-1 strain, hits give high values
How it was run: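 Vehicle-treated cultures served as reference for growth inhibition of compound-exposed mec2-1 yeast.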

[3] = NCI Yeast Anticancer Drug Screen. Data for the sgs1 mgt1 strain (AID 161);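 further: 0% = growth of cultures given vehicle only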; conditions: S. cerevisiae sgs1 mgt1 strain, hits give high values
How it was run: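 Genetically altered yeast, compound exposure, growth inhibition relative to vehicle.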

[4] = NCI Yeast Anticancer Drug Screen. Data for the cln2 rad14 strain (AID 165);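 further: 0% = growth equal to vehicle treated cultures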; conditions: S. cerevisiae cln2 rad14 strain, hits give high values
How it was run: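 Each compound was tested on cln2 rad14 yeast. Inhibition of growth was calculated against vehicle-exposed controls.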

[5] = NCI Yeast Anticancer Drug Screen. Data for the bub3 strain (AID 167); conditions: S. cerevisiae bub3 mutant strain, hits give high values
How it was run: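 Yeast carrying a defined mutation is treated with each compound, and growth is compared with that of vehicle-exposed cells to give inhibition.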

[6] = NCI Yeast Anticancer Drug Screen. Data for the mlh1 rad18 strain (AID 175); conditions: S. cerevisiae mlh1 rad18 strain growth inhibition, hits give high values
How it was run: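 Vehicle-treated cultures served as the reference for growth inhibition in a yeast strain carrying DNA damage repair alterations exposed to each compound.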

[7] = at 5.0 µM (retest, dose inferred, filed as 0.5)
[8] = at 50.0 µM (retest, dose inferred, filed as 5.0)

Measured: growth inhibition

CCOC(=O)C1=C(c2ccccc2)OC(N)=C(C#N)C1c1ccc(C)cc1 (stereo unspecified)
inactive: [1]; [7] 4% | [1]; [8] 25% | [2]; [7] 0% | [2]; [8] 66% | [3]; [7] 10% | [3]; [8] 64% | [4]; [7] -4% | [4]; [8] 29% | [5]; [7] 1% | [5]; [8] 50% | [6]; [7] -2% | [6]; [8] 65%
active: [1]; at 50.0 µM 77.1% | [2]; at 50.0 µM 89.5% | [3]; at 50.0 µM 92.5% | [4]; at 50.0 µM 89% | [5]; at 50.0 µM 80.1% | [6]; at 50.0 µM 85.9%

COc1ccc(Cc2nncc3ccccc23)cc1OC
inactive: [1]; [7] -4% | [2]; [7] 1% | [3]; [7] -3% | [4]; [7] 1% | [5]; [7] 1% | [6]; [7] -4%
active: [1]; [8] 84% | [1]; at 50.0 µM 91.2% | [2]; [8] 83% | [2]; at 50.0 µM 96.5% | [3]; [8] 92% | [3]; at 50.0 µM 95.3% | [4]; [8] 83% | [4]; at 50.0 µM 72.2% | [5]; [8] 90% | [5]; at 50.0 µM 96% | [6]; [8] 93% | [6]; at 50.0 µM 95.7%

COc1ccc(C(=O)C2C(=O)C(=O)OC2C2OC(=O)C(=O)C2C(=O)c2ccc(OC)cc2)cc1 (stereo unspecified)
inactive: [1]; [7] -1% | [1]; [8] 2% | [1]; at 50.0 µM -9.6% | [2]; [7] -3% | [2]; [8] -3% | [2]; at 50.0 µM -7.3% | [3]; [7] 0% | [3]; [8] 2% | [3]; at 50.0 µM -8.2% | [4]; [7] -4% | [4]; [8] 1% | [4]; at 50.0 µM -15.3% | [5]; [7] 0% | [5]; [8] -5% | [5]; at 50.0 µM 3.05% | [6]; [7] 0% | [6]; [8] -1% | [6]; at 50.0 µM -15.7%

COc1ccc2c(c1)Cc1cc(NC(=O)N(CCCl)N=O)ccc1-2
inactive: [1]; [7] -2% | [2]; [7] 2% | [2]; at 50.0 µM 55.9% | [3]; [7] 3% | [4]; [7] -5% | [4]; [8] 49% | [4]; at 50.0 µM -0.85% | [5]; [7] -11% | [5]; [8] 41% | [5]; at 50.0 µM 22.9% | [6]; [7] 28%
active: [1]; [8] 85% | [1]; at 50.0 µM 90.2% | [2]; [8] 88% | [3]; [8] 77% | [3]; at 50.0 µM 89.2% | [6]; [8] 94% | [6]; at 50.0 µM 95.6%

CN(/N=C/C(O)C(O)C(O)CO)c1ccccc1 (stereo unspecified)
active: [1]; [8] 97% | [1]; at 50.0 µM 98% | [2]; [8] 99% | [2]; at 50.0 µM 98.5% | [3]; [8] 99% | [3]; at 50.0 µM 98.5% | [4]; [8] 98% | [4]; at 50.0 µM 98.5% | [5]; [8] 99% | [5]; at 50.0 µM 98.5% | [6]; [8] 99% | [6]; at 50.0 µM 98.8%
inactive: [1]; [7] 20% | [2]; [7] 3% | [3]; [7] 9% | [4]; [7] 14% | [5]; [7] 36% | [6]; [7] 47%

Fc1cccc(NC(=S)SCc2ccco2)c1
inactive: [1]; [7] 9% | [2]; [7] -1% | [3]; [7] 2% | [4]; [7] -2% | [4]; [8] 45% | [4]; at 50.0 µM 61.2% | [5]; [7] -11% | [5]; [8] 61% | [6]; [7] -1%
active: [1]; [8] 84% | [1]; at 50.0 µM 97.7% | [2]; [8] 93% | [2]; at 50.0 µM 84.2% | [3]; [8] 80% | [3]; at 50.0 µM 96% | [5]; at 50.0 µM 82% | [6]; [8] 89% | [6]; at 50.0 µM 97.2%

CCN(CC)CCCCSc1ccc([N+](=O)[O-])cc1[N+](=O)[O-]
inactive: [1]; [7] 27% | [1]; [8] 45% | [2]; [7] 32% | [2]; [8] 36% | [2]; at 50.0 µM 45.4% | [3]; [7] 32% | [3]; [8] 68% | [4]; [7] 43% | [4]; [8] 43% | [4]; at 50.0 µM 59.3% | [5]; [7] 30% | [5]; [8] 47% | [5]; at 50.0 µM 65.8% | [6]; [7] 23% | [6]; [8] 44%
active: [1]; at 50.0 µM 77.6% | [3]; at 50.0 µM 72.8% | [6]; at 50.0 µM 71.9%
